Results published in PubChem BioAssay (NCI).
Compounds without any hit were thinned out: in the full panel of roughly 79,000, 15% have a hit. Values without a mark were called inactive. Active and inactive are the calls of the source. No stated cut-off is given here; in the data, active means growth inhibition above about 70%; inactive means the rest.

Columns and labels:
[1] = NCI Yeast Anticancer Drug Screen. Data for the rad50 strain (AID 155);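 further: 0% = growth of vehicle-only cultures of the same strain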; conditions: S. cerevisiae rad50 strain growth inhibition; at 50.0 µM; active compounds read high
Procedure, shortened: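 A DNA repair-deficient yeast mutant serves as the test organism; compound-induced growth inhibition is calculated against vehicle-treated cells.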

[2] = NCI Yeast Anticancer Drug Screen. Data for the mec2-1 strain (AID 157); conditions: S. cerevisiae mec2-1 strain, at 50.0 µM, active compounds read high
Procedure, shortened: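 Yeast mec2-1 mutant treated with compound. Readout: growth inhibition vs vehicle controls.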

[3] = NCI Yeast Anticancer Drug Screen. Data for the sgs1 mgt1 strain (AID 161);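 further: 0% = growth of cultures given vehicle only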; conditions: S. cerevisiae sgs1 mgt1 strain, at 50.0 µM, active compounds read high
Procedure, shortened: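 Test agents were incubated with a DNA-repair-mutant yeast strain. Growth was then read and compared against vehicle-treated controls.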

[4] = NCI Yeast Anticancer Drug Screen. Data for the cln2 rad14 strain (AID 165);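 further: 0% = growth equal to vehicle treated cultures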; conditions: S. cerevisiae cln2 rad14 strain, at 50.0 µM, active compounds read high
Procedure, shortened: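 cln2 rad14 yeast strain; compound exposure; growth inhibition read vs vehicle controls.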

[5] = NCI Yeast Anticancer Drug Screen. Data for the bub3 strain (AID 167); conditions: S. cerevisiae bub3 mutant strain, at 50.0 µM, active compounds read high
Procedure, shortened: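 Inhibition values come from growth of compound-treated mutant yeast normalised to vehicle-treated controls.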

[6] = NCI Yeast Anticancer Drug Screen. Data for the mlh1 rad18 strain (AID 175); conditions: S. cerevisiae mlh1 rad18 strain growth inhibition; at 50.0 µM; active compounds read high
Procedure, shortened: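 Yeast w/ defined DNA-repair lesions; compound exposure; growth vs vehicle controls → % inhibition.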

Row | SMILES | growth inhibition [1] [%] | growth inhibition [2] | growth inhibition [3] [%] | growth inhibition [4] | growth inhibition [5] | growth inhibition [6] [%]
1 | CC(=O)Nc1ccc(N)cc1N | -1.3 | -37.8% | -17.9 | 29.7% | -6.35% | 13.8
2 | COc1cccc(/C=N/N(C)c2c([N+](=O)[O-])cc(C(F)(F)F)cc2[N+](=O)[O-])c1O | -1.3 | -17.3% | -16.6 | 14.1% | 3.7% | -5.8
3 | CN(C)CC1OCCc2ccccc21 (stereo unspecified) | 10.1 | 2.9% | 3.75 | 0.6% | 6.05% | 10
4 | O=C(Oc1ccccc1)Oc1c(Cl)cc([N+](=O)[O-])cc1[N+](=O)[O-] | 25 | 1.4% | 5.25 | 10.9% | 0.45% | 15.5
5 | NC(=O)CC(NC(=O)C(F)(F)F)C(=O)O (stereo unspecified) | -15.3 | -22.9% | -13.4 | -6.85% | -14.2% | -24.2
6 | CCN(CC)C(C)(C)C(=O)/C=C/c1ccc(C)cc1 | 5.45 | -3.75% | -16.5 | 12.3% | 5.75% | 43.1
7 | CC(C)(C)S(=O)(=O)CCCCl | 12.8 | -13.9% | -1.65 | -8.5% | 13.2% | 13.5
8 | COC(=O)C1(OC)C(=O)NC2=C1C(=O)c1ccccc1C2=O (stereo unspecified) | -12.1 | -13% | -4.1 | -18.8% | 9.3% | 4.8
9 | N#CC1(NC(=O)N(CCCl)N=O)CCCCC1 | 4.8 | 1.25% | -0.6 | 5.65% | 9.95% | -27.9
10 | N#CCSCC(N)C(=O)O (stereo unspecified) | -11.1 | -15.2% | -1.1 | -6.75% | -19.6% | -4.8
11 | CC(O)/C=C/C(CCC(C)CO)C(C)C (stereo unspecified) | -17 | -27.6% | -26 | -10.2% | -25.9% | -16
12 | CCOC(=O)NC(C(F)(F)F)(C(F)(F)F)P(=O)(OC(C)C)OC(C)C | -23 | -11.6% | -12.4 | 31.1% | 3.65% | 1.65
13 | ClC1C2C=CC(C2)C12OCCO2 (stereo unspecified) | 2.35 | 11.7% | -1.6 | 6.85% | -10.7% | -18.4
14 | CCOC=C(C(=O)OCC)C(=O)OCC | 22.1 | -7.45% | -6.5 | -1% | -10.6% | 15.6
15 | O=C(NC(Cc1ccc(O)cc1)C(=O)O)C(=O)c1c[nH]c2ccc([N+](=O)[O-])cc12 (stereo unspecified) | 3.45 | 1.45% | -23.1 | 0.45% | 2.8% | 26.9
16 | CC1(C)OC(=O)C(=Cc2ccc(-c3ccccc3[N+](=O)[O-])o2)C(=O)O1 | 3.05 | 6.25% | 31 | 23.6% | 29.5% | 26.6
17 | CCNc1nc2c(N)ncnc2n1C1OC(CO)C(O)C1O (stereo unspecified) | 12.8 | -8.4% | 6.45 | -3.35% | -0.1% | -6.6
18 | COc1cc2c(cc1OC)C(O)C(O)(CO)C(C(=O)O)C2c1cc(OC)c(OC)c(OC)c1 (stereo unspecified) | 24.4 | -10.3% | 12.1 | 18.2% | 25.1% | 22.7
19 | O=C(NNC(=O)c1ccc(Cl)cc1Cl)c1ccccc1 | -13.8 | 0.2% | -4.75 | -9.9% | -9.2% | -7.8
20 | c1ccc2nc3ccccc3cc2c1 | 2.7 | 19.6% | 27.1 | 27.8% | 3.1% | 5.95
21 | COc1cc(Cl)c(CC(=O)c2c[nH]c3ccccc23)cc1OC | 10.6 | -27.1% | -17.8 | -31.7% | -29.2% | 20.6

Row | SMILES | growth inhibition [1] [%] | growth inhibition [2] | growth inhibition [3] [%] | growth inhibition [4] | growth inhibition [5] | growth inhibition [6] [%]
22 | O=C(Nn1c(-c2ccccc2)nc2ccccc2c1=O)c1ccc([N+](=O)[O-])cc1 | -1.9 | 14.6% | 4.6 | -1% | 17.2% | 13.9
23 | Cc1ccccc1NN | 29.1 | 7.05% | -2.3 | -2.6% | 4% | 7.6
24 | CN(C)C(=O)NNC(=O)N(C)C | 1.75 | 20.5% | 12.8 | -22.5% | 6.85% | -0.7
25 | C=C1CC2OC(=O)C(=C)C2C(OC(=O)c2ccccc2)/C=C(\C)CCC1OC(=O)c1ccccc1 (stereo unspecified) | -13.7 | -3.25% | -11.2 | -39.3% | -0.85% | -21.4
26 | COc1cc(=O)cc2n(c1=O)CCC2 | -8.45 | -5.05% | -13.2 | -28% | 8.5% | -2.25
27 | CSC(=S)n1nc(-c2ccccc2)c(N=Nc2ccccc2[N+](=O)[O-])c1-c1ccccc1 | 31.6 | 12.5% | 20.2 | -30.9% | 18.6% | 29.9
28 | Cc1nc(N)nc(C)c1N=Nc1cc(Cl)cc(Cl)c1 | -27.1 | 4.15% | -2.2 | -32.9% | 10.2% | -7.85
29 | COc1ccc2c(c1)OCCN(C)OC2c1ccccc1 (stereo unspecified) | -7.65 | -4.6% | -10.2 | 0.5% | 11.1% | -1.5
30 | O=C(O)C(O)C(O)C(O)C(O)C(=O)O (stereo unspecified) | 7.35 | -13.1% | 12 | -1.55% | -5.1% | 3.15
31 | Cc1ccccc1N=Nc1c(-c2ccccc2)nn(C(N)=S)c1-c1ccccc1 | 36.2 | 7.2% | 24.1 | 4.05% | 0.95% | 19
32 | O=C(NNC(=S)Nc1ccccc1)C12CC3CC(CC(C3)C1)C2 | -12 | 31.4% | 29.8 | 14.7% | 35.5% | 1.3
33 | Cc1cc(C(F)(F)F)nc2nc3ccccc3n12 | 6.55 | -18.9% | -0.15 | -3.7% | -29.7% | 6.2
34 | Oc1ccccc1C=Nc1ccc(Cl)cn1 | 17.2 | 15.2% | 16.2 | 21.6% | 18.9% | 20.8
35 | CCCc1cc(C(=O)N/N=C/c2ccc([N+](=O)[O-])cc2)c2ccccc2n1 | -28.3 | -3.2% | 0.1 | -40.5% | 9.5% | -2.8
36 | O=C(/C=C/c1ccc2c(c1)OCO2)C1CC1 | 6.45 | 11.1% | 28.2 | 8.25% | 27.7% | 16.9
37 | N#CC(c1ccccc1)C1CCN(Cc2ccccc2)CC1 (stereo unspecified) | 45.8 | 20.8% | 48.1 | 47.8% | 45.8% | 33.1
38 | Clc1ccc(N=Cc2ccc(C=Nc3ccc(Cl)cc3)cc2)cc1 | 8 | 9.25% | 24.1 | 21.6% | 15% | 19.9
39 | CCCC[P+](C)(CC[P+](C)(c1ccccc1)c1ccccc1)c1ccccc1 (stereo unspecified) | 36.3 | 80.8% (active) | 69 | 96.5% (active) | 98.1% (active) | 37.3
40 | CCCC[P+](CCCC)(CCCC)C(C(=O)OC)C(C(=O)OC)=C1SC(C(=O)OC)=C(C(=O)OC)S1 (stereo unspecified) | -0.75 | 0.7% | 6.75 | 6.6% | 19.4% | -45.5
41 | CCCCCCCCCCNCC(=O)O | -11.1 | -16.6% | -1.65 | -7.6% | -1.6% | -8.95
